A selection: hits, their analogues and other compounds. The true share with any hit is near 21%.
Shiga toxin inh – Shiga toxin inhibition; Vero cells, Shiga toxin protein synthesis inhibition reporter; inhibition, % at 38.7 µM; actives 9.2% (n = 290,000); AID 2315; in the data active = inhibition mostly above about 28%, no sharp cut-off; inactive = mostly below about 43%
Pf growth 96h – P. falciparum growth inhibition at 96 hour, primary screen for plastid delayed-death inhibitors; actives 6.9% (n = 320,000); P. falciparum luciferase reporter growth, 96 h; Potency, µM (highest dose often 28.7 µM), actives largely listed as inhibitors
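Erythrocytes infected with luciferase-expressing P. falciparum were dispensed at 2% hematocrit and 0.05% parasitemia (final), then incubated with compounds 96 hours at 37 C in 5% CO2. Luminescence after detection reagent addition reported growth.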
HCV inh – inhibitors of hepatitis C virus infection. Huh7.5.1 HCVcc-Cre infection, luciferase reporter, 44 h. Potency, µM (series often up to 41.8 µM), actives largely listed as inhibitors. actives 3.4% (n = 340,000). AID 651820
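Antiviral activity was scored by luciferase reporter output from cells infected with HCVcc-Cre (~0.5 moi) in presence of compound, 44 h infection period, cells seeded 1,000/well 4 h prior.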
Cycloheximide cs – affects cycloheximide protein synthesis inhibition readout, counter-screen; AID 2314; actives 12% (n = 300,000); cell reporter, cycloheximide protein synthesis inhibition counterscreen; max response, %; in the data active = max response mostly above about 13%, no sharp cut-off; inactive = mostly below about 14%; also: read at 38.3 µM for the half of the compounds with a filed dose
Pf growth 48h – inhibits P. falciparum growth in the first generation, 48 h; P. falciparum luciferase growth in erythrocytes, 48 h; actives 5.9% (n = 310,000); Potency, µM (series often up to 28.7 µM), actives largely listed as inhibitors; AID 504832
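Read-out is firefly luciferase luminescence from an integrated reporter in P. falciparum, so falling signal marks reduced parasite growth. Infected erythrocytes were at 2% hematocrit and 0.1% parasitemia (final) in Albumax-supplemented RPMI 1640.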
AMA1-RON2 inh – AMA1-RON2 (P. falciparum) interaction inhibition; actives 0.2% (n = 360,000); AlphaScreen AMA1-biotinylated RON2 peptide binding; Potency, µM (doses to about 58.2 µM), usual class: inhibitors; also: nearly all actives have a fitted effect of over 45% in size
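AMA1 (3D7) with his tag at 25 nM final met compounds first, then biotinylated RON2 peptide at 25 nM; detection used donor plus acceptor beads, 10 µg/mL apiece, read by AlphaScreen after 30 min at room temperature.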
Of the large screens only hits and unclear results are named; the others gave an inactive call. Unless noted, calls follow the shape of the dose curve; as a rule, active = well fitted curve in the direction sought with a large enough effect; inconclusive = small, poorly fitted or top-dose-only effect, or another doubt; inactive = no such curve, though single readings can be large; an effect the other way counts as inactive or inconclusive.

CSc1ccc(OC2(C)CCN(Cc3ccc(OC(F)(F)F)cc3)C2)cc1 (stereo unspecified)	none (no result: Shiga toxin inh, Pf growth 96h, HCV inh, Cycloheximide cs, Pf growth 48h)
O=C1CC(C(=O)N2CCN(Cc3ccccc3)CC2)CN1Cc1ccccc1 (stereo unspecified)	Pf growth 48h inconclusive (no result: Shiga toxin inh, Cycloheximide cs)
O=C(NCC(=O)N(Cc1cccs1)C(C(=O)NC1CCCC1)c1cccnc1)c1ccco1 (stereo unspecified)	none
CC1(C)OC(=O)C(=NNc2ccccc2C(=O)O)C(=O)O1	Pf growth 96h inconclusive
CCOc1ccc(CC2NCCc3cc(OCC)c(OCC)cc32)cc1OCC (stereo unspecified)	Pf growth 96h inconclusive, HCV inh 6.3µM, Pf growth 48h 12µM
Cc1ccc(-c2csc(N(CCO)CCCn3c(C(F)(F)F)nc4ccccc43)n2)cc1	Pf growth 96h 6.6µM, HCV inh 10µM, Pf growth 48h inconclusive
Cc1c(C(=O)N2CCN(S(=O)(=O)c3ccccc3F)CC2)oc2c(Cl)cccc12	Pf growth 96h 11.7µM, HCV inh inconclusive, Pf growth 48h 10.4µM (no result: Shiga toxin inh, Cycloheximide cs)
COc1ccccc1/C=C1\SC(=S)N(CCC(=O)Nc2nnc(C)s2)C1=O	Pf growth 96h inconclusive
CC(=O)NS(=O)(=O)c1ccc(NC(=O)CSc2ccccc2)cc1	Pf growth 96h inconclusive
Cc1sc2ccccc2[n+]1CC(=O)c1ccccc1	none (no result: Shiga toxin inh)
COc1ccc(S(=O)(=O)N2CCC[C@H]2C(=O)N2CCC[C@H]2C(=O)NCc2ccc(F)cc2F)cc1C	none (no result: Shiga toxin inh, Pf growth 96h, HCV inh, Cycloheximide cs, Pf growth 48h)
Cc1cc(Br)ccc1NC(=O)CNC(=O)Cn1ncc(Cl)c(Cl)c1=O	HCV inh 2.2µM
COc1cccc(C2c3[nH]c4ccccc4c3C[C@H]3C(=O)N(C4CCN(Cc5ccccc5)CC4)CC(=O)N23)c1 (stereo partly specified)	Pf growth 96h 3.7µM, HCV inh inconclusive, Pf growth 48h 4.7µM
CCC(=O)N1CCc2cc(S(=O)(=O)CCC(=O)N3CCN(c4ccc(C(C)=O)cc4)CC3)ccc21	HCV inh inconclusive, Pf growth 48h inconclusive
CC1(C2CC2)NC(=O)N(CC(=O)NCC(=O)Nc2ccc(F)c(F)c2F)C1=O (stereo unspecified)	none (no result: Shiga toxin inh, Pf growth 96h, Cycloheximide cs, Pf growth 48h)
CN(C)CCCNc1c2c(nc3cc(-c4cccc(F)c4)nn13)CCC2	none
CCCCN(CC)CCNC(=O)C1c2cc(OC)c(OC)cc2C(=O)N2CCc3ccccc3C12 (stereo unspecified)	Pf growth 96h 10µM, Pf growth 48h inconclusive
COc1ccc(CC(=O)Nc2ccc(-c3nc4cc(C)ccc4o3)c(O)c2)cc1OC	Cycloheximide cs 33
Cc1[nH]n(C(N)=S)c(=O)c1N=Nc1ccc(Br)cc1	Shiga toxin inh 42, Cycloheximide cs 27
O=C(NCCOc1nc(N2CCCCC2)nc(N2CCOCC2)n1)Nc1ccccc1	HCV inh 8.9µM (no result: Pf growth 96h)
O=C(NCCN1CCCC1=O)C1CCC(=O)N(CCc2cccc(F)c2)C1 (stereo unspecified)	Pf growth 96h 13.1µM
O=C(Nc1ccc(N2CCN(C(=O)c3ccccc3F)CC2)cc1)c1ncn[nH]1	none
Cc1cc2nc(-c3ccc(SCC(=O)N4CCc5ccccc54)nc3)[nH]c2cc1C	Pf growth 96h inconclusive, HCV inh 5µM, Cycloheximide cs 43, Pf growth 48h inconclusive, AMA1-RON2 inh inconclusive
O=C(N/N=C/c1cn(CC(=O)N2CCOCC2)c2ccccc12)c1cccnc1	Cycloheximide cs 21.5
CC(C)CCNC(=O)[C@@H](Cc1ccccc1)NC(=O)CC[C@H]1O[C@@H](n2ccc(=O)[nH]c2=O)[C@H](O)[C@@H]1O	none (no result: Shiga toxin inh, Pf growth 96h, HCV inh, Cycloheximide cs, Pf growth 48h)
CC(=O)Nc1ccc(/C(C)=N/NC(=O)c2ccccc2Cl)cc1	Shiga toxin inh 50, Cycloheximide cs 29
CCCSc1nsc(NC(=O)CC)n1	Shiga toxin inh 72, Pf growth 96h 8.3µM, Cycloheximide cs 38
CC(=O)Nc1ccc(N/C=C2/CCCC2=O)cc1	Shiga toxin inh 48.8, Cycloheximide cs 10.5
O=C(NCc1ccccc1F)c1ccc(S(=O)(=O)N2CCCC2)cc1	none (no result: Shiga toxin inh, Pf growth 96h, HCV inh, Cycloheximide cs, Pf growth 48h)
Cc1cc(C)n(S(=O)(=O)c2cc(Cl)ccc2Cl)n1	Pf growth 48h 10µM
CC(=O)NCCc1nc2cc(NC(=O)c3ccc(Cl)cc3)ccc2n1C	Shiga toxin inh 64, Cycloheximide cs 24
Nc1nnc(SCC(=O)NNC(=O)c2ccccc2F)s1	none (no result: Shiga toxin inh, Pf growth 96h, Cycloheximide cs, Pf growth 48h)
CCN(CC)S(=O)(=O)c1ccc2[nH]cc(C(=O)NCCN3CCCCCC3)c(=O)c2c1	Pf growth 48h 1.9µM
O=C1OCCN/C1=C\C(=O)c1ccccc1	none
Cc1nc(-c2ccc(C(=O)Nc3ccccc3F)cc2)cs1	HCV inh inconclusive
Cc1ccsc1/C=N/NC(=O)CNC(=O)c1ccccc1	HCV inh inconclusive
O=C(c1ccco1)N1CCN(C2CN(Cc3cn(Cc4ccccc4C(F)(F)F)nn3)S(=O)(=O)C2)CC1 (stereo unspecified)	none (no result: Shiga toxin inh, Pf growth 96h, HCV inh, Cycloheximide cs, Pf growth 48h)
